Screening data: PubChem, National Center for Advancing Translational Sciences (NCATS)
APE1 inh – qHTS Assay for Inhibitors of the Human Apurinic/apyrimidinic Endonuclease 1 (APE1); DNA repair nuclease/redox regulator APEX1 (Homo sapiens), P27695; recombinant APE1, TAMRA/BHQ-2 abasic DNA cleavage fluorescence; Potency, µM (titrated, usually from 65.8 µM), inactives show top-dose activity change, negative = inhibition, most hits filed as inhibitors; actives 0.35% (n = 350,000);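 also: potency is read from the fitted curve at half-maximal effect; plate controls were vehicle for no effect and reference inhibitor for full effect; nearly all actives have a fitted effect of over 55% in size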
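Readout is kinetic fluorescence (ex 525, em 598 nm) from cleavage of 50 nM TAMRA/BHQ-2 THF abasic duplex by 0.75 nM APE1, compound added 15 min beforehand at RT.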
PI5P4K alpha inh – qHTS for Inhibitors of phosphatidylinositol 5-phosphate 4-kinase (PI5P4K); Phosphatidylinositol 5-phosphate 4-kinase type-2 alpha (Homo sapiens), P48426; PI5P4Kalpha enzyme, ADP-Glo luminescence, 60 min; hits give low values; actives 1.2% (n = 330,000); max response, %; AID 652105, 2013; active = max response of -50% or lower; inconclusive = between -30% and -50%; inactive = -30% or higher; also: value at the top dose of about 77 µM
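Compounds were pin-transferred onto PI5P4Kalpha and substrate in HEPES pH 7.4 buffer with EGTA, CHAPS and 5% DMSO. ATP (5 microM final) started the reaction, which ran 60 minutes at room temperature before ADP-Glo detection.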
KAT2A inh – qHTS Assay for Inhibitors of GCN5L2 | GCN5L2 HAT assay, ThioGlo1 CoA-SH fluorescence | Potency, µM (top dose mostly 58.9 µM), for inactives: top-dose activity change, negative = inhibition, hits mostly inhibitors | actives 0.21% (n = 390,000); also: potency is read from the fitted curve at half-maximal effect
Target sequence (Q92830 whole entry, looked up): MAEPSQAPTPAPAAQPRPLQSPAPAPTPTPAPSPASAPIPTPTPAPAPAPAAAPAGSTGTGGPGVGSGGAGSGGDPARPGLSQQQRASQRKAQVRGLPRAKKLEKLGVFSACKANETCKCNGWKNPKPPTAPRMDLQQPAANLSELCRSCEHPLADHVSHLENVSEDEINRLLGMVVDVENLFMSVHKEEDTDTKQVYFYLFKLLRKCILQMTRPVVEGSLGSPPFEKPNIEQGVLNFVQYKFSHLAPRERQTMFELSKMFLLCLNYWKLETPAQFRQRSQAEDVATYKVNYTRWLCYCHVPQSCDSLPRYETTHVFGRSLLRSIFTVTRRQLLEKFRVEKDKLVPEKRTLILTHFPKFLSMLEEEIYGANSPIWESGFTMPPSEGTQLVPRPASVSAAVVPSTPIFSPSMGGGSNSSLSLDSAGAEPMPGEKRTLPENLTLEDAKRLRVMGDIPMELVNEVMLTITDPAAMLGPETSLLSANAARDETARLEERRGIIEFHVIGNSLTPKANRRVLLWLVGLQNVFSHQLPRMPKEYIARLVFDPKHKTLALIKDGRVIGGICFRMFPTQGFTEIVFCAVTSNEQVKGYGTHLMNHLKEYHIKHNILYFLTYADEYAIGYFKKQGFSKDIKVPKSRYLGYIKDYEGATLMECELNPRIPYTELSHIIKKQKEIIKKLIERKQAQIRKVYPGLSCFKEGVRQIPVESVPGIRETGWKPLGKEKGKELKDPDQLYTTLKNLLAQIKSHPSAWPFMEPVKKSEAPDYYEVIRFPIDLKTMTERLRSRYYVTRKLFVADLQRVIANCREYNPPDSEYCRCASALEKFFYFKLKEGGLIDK
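Titration-based screen in which CoA formation is detected via maleimide probe ThioGlo1 (50uM) turning fluorescent on thiol reaction; substrates H3(1-25) 75uM and acetyl-CoA 70uM, GCN5L2 20nM, 20 min incubation at room temperature.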
BLM inh – qHTS Assay for Inhibitors of Bloom's syndrome helicase (BLM); RecQ-like DNA helicase BLM (Homo sapiens), P54132; recombinant BLM DNA unwinding, fluorescence dequenching; Potency, µM (doses to about 56.1 µM), without a hit: at the highest dose activity change, negative = inhibition, usual class: inhibitors; actives 0.2% (n = 350,000);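 also: potency is read from the fitted curve at half-maximal effect; plate controls were vehicle for no effect and no enzyme for full effect; nearly all actives have a fitted effect of over 35% in size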
RECQ1 helicase – qHTS Assay for Inhibitors of RecQ-Like Dna Helicase 1 (RECQ1) | AID 2549, 2010 | Potency, µM (doses to about 57.3 µM), without a hit: at the highest dose activity, negative = inhibition, most hits filed as inhibitors | actives 0.54% (n = 240,000) | ATP-dependent DNA helicase Q1 (Homo sapiens), P46063 | RECQ1 DNA unwinding, red fluorescence kinetic read;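 also: potency is read from the fitted curve at half-maximal effect; plate controls were vehicle for no effect and no enzyme for full effect; nearly all actives have a fitted effect of over 30% in size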
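50 nM RECQ1T1 preincubated 15 min with compound in Tris pH 8.0 buffer with MgCl2, DTT, Tween-20 and 2.5 ug/ml poly(dI-dC); started with 200 nM TAMRA/BHQ-2 forked duplex and 2 mM ATP. Unwinding read as fluorescence (525/598 nm), two reads 2 h apart.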
FEN1 inh – qHTS Assay for the Inhibitors of Human Flap endonuclease 1 (FEN1); P39748; Recombinant FEN1 flap cleavage, fluorescence, 15 min; Potency, µM (doses to about 114 µM), inactives show at the top dose activity change, negative = inhibition, hits mostly inhibitors; actives 0.35% (n = 390,000); also: potency is read from the fitted curve at half-maximal effect; nearly all actives have a fitted effect of over 65% in size
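Compounds are tested as a concentration series against 10 nM FEN1; after a 15 min room-temperature preincubation, 50 nM substrate starts cleavage, with plate reads at 0 and 15 min. Normalized responses are fitted by a Hill equation.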
ADP-Glo counter – qHTS for Inhibitors of PI5P4K: ADP-Glo counter assay. AID 743285, 2014. 1,100 tested, under 10 active. Potency, µM (titrated, usually from 76.9 µM), without a hit: at the top dose activity change, negative = inhibition, usual class: inhibitors. ADP-Glo detection counter-screen, luciferase luminescence, no enzyme. shares compounds with PI5P4K alpha inh
* marks the source's active call; other numbers are inactive results; i = inactive; ? = inconclusive; · = not tested or not shown. A selection: hits, their analogues and other compounds. The true share with any hit is near 1.5%. Unless noted, calls follow the shape of the dose curve; as a rule, active = well fitted curve in the direction sought with a large enough effect; inconclusive = small, poorly fitted or top-dose-only effect, or another doubt; inactive = no such curve, though single readings can be large; an effect the other way counts as inactive or inconclusive. Unless noted, % is scaled to controls: 0 for no effect and ±100 for the full control effect.

SMILES	APE1 inh	PI5P4K alpha inh	KAT2A inh	BLM inh	RECQ1 helicase	FEN1 inh	ADP-Glo counter
COc1ccc(C(=O)C[n+]2ccccc2Cl)cc1	·	·	·	·	·	15%	·
CCSC(=O)N1CCN(/[N+]([O-])=N/Oc2ccc([N+](=O)[O-])cc2[N+](=O)[O-])CC1	·	·	·	·	·	-12%	·
COc1ccc(OC)c(NC(=O)CN(Cc2ccc(F)cc2)C2CCCCC2)c1	2%	-58*	-5%	-11%	·	4%	-3%
CC(=O)Nc1ccc(S(=O)(=O)NC(CC(=O)NCCc2ccccc2)C(C)C)cc1 (stereo not drawn)	-1%	·	2%	1%	-18%	11%	·
O=C(O)CN1C(=O)/C(=C\c2cc(Br)ccc2OCc2ccccc2F)SC1=S	52%	-9	?	-11%	·	?	·
O=C(CSc1nc2[nH]c(=O)cc(O)c2s1)Nc1ccc(Cl)c(C(F)(F)F)c1	25%	-54*	-9%	·	·	11%	2%
COC(=O)CCCC(=O)N1CCCC(CCC(=O)NCc2ccc(F)c(F)c2)C1 (stereo not drawn)	8%	2	-3%	5%	-4%	-1%	·
COc1ccc(CN2CCC(=O)N([C@H](CO)CC(C)C)CC2)cc1OC	25%	-59*	-3%	-2%	·	44%	-7%
O=C(Nc1ccc2c(c1)OCCO2)C(c1ccccc1)n1c(=O)c(-c2ccco2)nc2ccccc21 (stereo not drawn)	·	-25	·	·	·	·	·
COc1ccc(S(=O)(=O)Nc2ccc3c(c2)CCC3)cc1	11%	-67*	-8%	0%	-4%	-12%	-4%
Cc1nc(NC(=O)c2ccccc2)sc1-c1cc(C(=O)N2CCOCC2)nn1Cc1ccccc1	·	-55*	·	·	·	·	-2%
COCCNc1nc(NCC2CCCCC2)c2sc(-c3ccccc3)cc2n1	·	·	·	·	·	·	-2%
COc1cccc(N2CCN(C(=O)c3ccc(CS(=O)c4ccccc4C)o3)CC2)c1 (stereo not drawn)	40%	0	-23%	2%	·	1%	-8%
CNc1ccc(/C=C2\C=Cc3ccccc32)cc1OC	·	·	·	·	·	-6%	·
COc1ccc2oc(C(=O)Nc3ccc(N4CCOCC4)cc3)c(C)c2c1	-14%	-68*	-3%	·	·	-4%	-1%
COc1cc(OC)cc(C(=O)O/N=C(\N)c2ccccn2)c1	12%	1	-1%	-12%	-15%	-5%	·
COc1ccc(/C=N/NC(=O)c2ccc(C)cc2)cc1CN1CCN(c2ccc(F)cc2)CC1	-4%	-6	0%	-2%	-7%	-8%	·
COc1cc(CNc2ccc(N3CCCC3)cc2)cc(Cl)c1OC	0%	-66*	10%	-2%	23%	-18%	-4%
COC(=O)C#CC(=O)OC	-1%	·	-9%	3%	3%	·	·
COc1ccccc1Cc1c(-c2ccco2)nc2cc(C)c(Br)c(C)n12	·	-64*	·	·	·	·	-1%
CS(=O)(=O)c1ccc(C(=O)Nc2nc(-c3ccco3)c(-c3ccco3)s2)cc1	-19%	-84*	?	·	·	56µM*	4%
O=c1cc(CN2CCN(S(=O)(=O)c3cccc(Cl)c3)CC2)c2ccc(O)cc2o1	-37%	-74*	-28%	·	·	1%	-6%
Cn1nc(-c2ccc(F)cc2)nc2c(=O)n(C)c(=O)nc1-2	·	·	·	·	·	-15%	·
O=S(=O)(Nc1ccc(Cl)cc1)c1ccc(N2CCOCC2)c(NC(=S)NCCN2CCOCC2)c1	9%	-83*	-17%	1%	1%	-18%	-8%
O=c1c2cc(Br)cc(Br)c2oc2nc3n(c(=O)c12)CCCS3	2%	·	-2%	-5%	-7%	·	·
SMILES	APE1 inh	PI5P4K alpha inh	KAT2A inh	BLM inh	RECQ1 helicase	FEN1 inh	ADP-Glo counter
COc1ccccc1-c1nc2ccccc2n(CC(C)C)c1=O	·	-72*	·	·	·	·	-11%
CC(=O)Nc1ccn(C2CC3OCC(NC(=O)C(NC(=O)OC(C)(C)C)C(C)OCc4ccccc4)C3O2)c(=O)n1 (stereo not drawn)	9%	·	·	2%	-5%	-10%	·
CSCCOC(=O)c1[nH]c2c(c1C)C(=O)CC(c1ccco1)C2 (stereo not drawn)	13µM*	-66*	-24%	-29%	-21%	?	5%
O=C(Nc1nnc(COc2ccc(Cl)cc2)s1)c1cccs1	-1%	-57*	5%	0%	-15%	13%	0%
O=c1cc(O)c2sc(Nc3cccc(C(F)(F)F)c3)nc2[nH]1	4%	-84*	2%	-10%	1%	-12%	-8%
C[C@@H]1C=C(C(=O)NCc2nc3ccccc3[nH]2)O[C@H](OCCCCO)C1	·	-27	·	·	·	-2%	-3%
CCCCCCCCN1C(=O)[C@H](CC(=O)NCc2ccccc2)C[C@@]2(C(=O)OC)CCCCC=C12	·	15	·	·	·	·	·
COc1cc(OC)c(OC)cc1CNc1sc2c(c1C(=O)Nc1ccccc1OC)CCC2	·	·	0%	-8%	·	0%	·
O=C(O)c1ccc(Nc2nc3ccccc3nc2NS(=O)(=O)c2cccs2)cc1	16%	?	-9%	3%	·	?	-8%
NC(=O)c1ccsc1NC(=O)COC(=O)c1nc(Cl)ccc1Cl	6%	-53*	3%	·	·	7%	-3%
COc1cccc2c1C(=O)C[C@]1(CCCC[C@@H]1C)O2	7%	2	-4%	·	·	-11%	-5%
Cc1ccc(CNC(=O)c2ccc(-n3cccc3)cc2)cc1	?	-90*	?	?	?	?	4%
O=C(O)CCC1CCCC1	?	·	-5%	2%	-1%	·	·
O=C(CSC1=NCCS1)NCc1ccco1	-1%	-54*	2%	1%	-3%	1%	1%
